Here are results for 23 compounds from PubChem BioAssay (Tox21).

Several values for one entry are separate records, joined by “and”; a condition that tells them apart may be missing. Equal values may be shown once. Results filed as inconclusive are left out. Some compounds were tested as several samples or in several runs, with calls that do not always agree. Activity calls are given as the source filed them. Calls follow the shape of the dose curve; as a rule, active = well fitted curve in the direction sought with a large enough effect in the repeat runs; inconclusive = weak or mixed curves; inactive = no such curve, though single readings can be large; an effect the other way counts as inactive or inconclusive.

Test [1] is described as follows: qHTS RealTime-Glo MT Cell Viability Assay in HEK293 cells - 16 hour (AID 1224872). Also: nearly all actives have a fitted effect of over 50% in size. Also: potency is read from the fitted curve at half-maximal effect. As to activity change, negative = cytotoxicity: top concentration of the series differs between compounds. Put shortly: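 HEK293 cells seeded with NanoLuc/prosubstrate reagent, rested 5 h at 37 C, then dosed and kept at 37 C up to 40 h. Nonlytic real-time luminescence from viable cells read at 0, 8, 16, 24, 32 and 40 h.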
(qHTS replaces the single test concentration by a dilution series.)

Test [2] can be described thus: qHTS RealTime-Glo MT Cell Viability Assay in HepG2 cells - 8 hour (AID 1224873). Also: nearly all actives have a fitted effect of over 55% in size. Also: potency is read from the fitted curve at half-maximal effect. Put shortly:
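Real-time viability: cells seeded at 600 per well together with NanoLuc and cell-permeant prosubstrate, compounds added after 5 h incubation. Luminescence tracked at 0, 8, 16, 24, 32 and 40 h of exposure.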

A short description of test [3]: qHTS RealTime-Glo MT Cell Viability Assay in HEK293 cells - 40 hour (AID 1224874). Also: nearly all actives have a fitted effect of over 50% in size. Also: potency is read from the fitted curve at half-maximal effect. Conditions: RealTime-Glo luminescence; max response: stronger effect = lower value. Put shortly: (§1)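 Measured as luminescence from the same continuously cultured HEK293 wells at successive time points (0, 8, 16, 24, 32, 40 h) after compound addition. Reagent present from seeding; dosing at 5 h; incubation 37 C.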

Test [4] is described as follows: A CellTox Green Cytotoxicity Assay to monitor cytotoxicity in HEK293 cells - 24 hour (AID 1224875). Also: series mostly up to about 77 µM; nearly all actives have a fitted effect of over 45% in size. Summed up:
(§2)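 Homogeneous no-lysis format: HEK293 cell suspension mixed with CellTox Green reagent, seeded, incubated 5 h at 37 C/5% CO2, then dosed by pintool with compound in DMSO.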

A short description of test [5]: A CellTox Green Cytotoxicity Assay to monitor cytotoxicity in HepG2 cells - 16 hour (AID 1224876). Also: nearly all actives have a fitted effect of over 45% in size. Also: potency is read from the fitted curve at half-maximal effect. Put shortly: (§3)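 Fluorescent DNA-binding dye, 600 HepG2 cells/well, 5 h preincubation then compound in DMSO; same plates read at 0–40 h, 37 C.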
Test [6] can be described thus: qHTS RealTime-Glo MT Cell Viability Assay in HepG2 cells - 32 hour (AID 1224877). Also: nearly all actives have a fitted effect of over 55% in size. Also: potency is read from the fitted curve at half-maximal effect. Put shortly:
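HepG2 cells (600/well) were dispensed with RealTime-Glo reagents, incubated 5 h at 37 °C, then treated with compounds in DMSO for up to 40 h. Nonlytic NanoLuc luminescence reflecting viable cells was read at each stated time point.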

Test [7] is described as follows: A CellTox Green Cytotoxicity Assay to monitor cytotoxicity in HepG2 cells - 24 hour (AID 1224878). Also: nearly all actives have a fitted effect of over 45% in size. Also: potency is read from the fitted curve at half-maximal effect. Put shortly:
as §3

Test [8] is described as follows: A CellTox Green Cytotoxicity Assay to monitor cytotoxicity in HepG2 cells - 40 hour (AID 1224879). Also: nearly all actives have a fitted effect of over 40% in size. Also: potency is read from the fitted curve at half-maximal effect. Summed up:
as §3

Test [9] in a line: qHTS RealTime-Glo MT Cell Viability Assay in HEK293 cells - 0 hour (AID 1224880). Also: top concentration of the series differs between compounds; nearly all actives have a fitted effect of over 45% in size. Summed up: as §1
Test [10] is described as follows: A CellTox Green Cytotoxicity Assay to monitor cytotoxicity in HEK293 cells - 32 hour (AID 1224881). Also: nearly all actives have a fitted effect of over 40% in size. Also: potency is read from the fitted curve at half-maximal effect. Summed up: as §2
% is scaled to controls: 0 for no effect and ±100 for the full control effect.

Take `OC/C=C/CO`: the Potency result in test [1], in test [2], in test [4], in test [5], in [6] and in [7] was “inactive” throughout. Also, the Potency entry in test [8], in [9] and in [10] was “inactive” each time. Further, in [3], the max response was 0.626% (inactive).

As for `O=S(=O)(O)c1ccccc1/C=C/c1ccc(-c2ccc(/C=C/c3ccccc3S(=O)(=O)O)cc2)cc1`, the Potency result in test [1], in test [2], in [4], in test [6], in test [7] and in test [8] was “inactive” each time. Moreover, the Potency entry in [9] and in test [10] was “inactive” each time. In addition, the max response in test [3] is 3.02% (inactive).

On to `C#Cc1ccc(-c2ccccc2F)cc1`, for which the Potency entry in [1], in test [2], in [4], in test [6], in [7] and in test [9] was “inactive” throughout. For the same compound, the Potency result in test [10] is “inactive”. The max response in test [3] was 5.33% (inactive).

Turning to `CCCCCCCCCCCCOC(=O)c1ccc(O)cc1`, the Potency in test [1] was 44 µM (active). Besides, the Potency entry in test [2], in [4], in test [5], in test [6], in test [7] and in test [8] was “inactive” each time. The Potency entry in test [9] and in [10] was “inactive” in each case.

As to `Sc1nc2ccccc2s1`, the Potency result in test [1], in test [2], in test [5], in test [6] and in test [9] was “inactive” each time. Besides, in test [3], the max response is 15.8% (inactive).

Turning to `O=C(c1ccc(O)c(O)c1)c1ccc(O)cc1O`, the Potency entry in test [1], in [2], in test [6] and in [9] was “inactive” throughout. Further, the Potency in [3] was 24.5 µM (active).

For `COc1cc2nc(N3CCN(C(=O)c4ccco4)CC3)nc(N)c2cc1OC`, the activity change, negative = cytotoxicity is -20% [at 15.8 µM] (inactive) in [1] and 4.25% [at 15.8 µM] (inactive) in test [9]. Besides, in test [2], the viability change, negative = cytotoxic was -0.626% [at 15.8 µM] (inactive). Moreover, the max response in test [3] is -18.8% (inactive). The activity change in test [4] was 21% [at 15.8 µM, stronger effect = higher value] (inactive). The results for the Potency in test [7] and in test [8] were 7.37 µM (active) and 10.4 µM (active), respectively. In test [10], the cytotoxicity increase was 43.4% [at 15.8 µM] (inactive).

Consider `Cc1cc(C(C)(C)C)cc(C)c1CC1=NCCN1`, for which the Potency entry in [1], in test [4], in test [5], in test [6], in test [7] and in test [8] was “inactive” each time. Also, the Potency entry in test [9] and in test [10] was “inactive” throughout. Further, in test [3], the max response was -8.22% (inactive).

As to `CC(=O)OCC=C(C)C`, the Potency entry in test [1], in [2], in [4], in test [6], in [9] and in [10] was “inactive” throughout. Also, in [3], the max response is -1.54% (inactive).

For `O=c1oc2cc(O)ccc2c2oc3cc(O)ccc3c12`, in test [1], the Potency was 21 µM (active). The Potency result in [2], in test [4], in test [5], in [6], in test [7] and in test [8] was “inactive” throughout. For the same compound, the Potency result in test [9] and in test [10] was “inactive” each time.

For `Cc1ccc(-c2ccccc2)cc1`, the Potency entry in test [1], in [2], in test [4], in test [6], in [9] and in [10] was “inactive” each time. In addition, the values for the Potency in [5], in [7] and in [8] were 49 µM (active), 43.6 µM (active) and 43.6 µM (active), respectively.

Turning to `Cc1c(C)c2c(c(C)c1OC(=O)c1cccnc1)CC[C@@](C)(CCC[C@H](C)CCC[C@H](C)CCCC(C)C)O2`, the Potency entry in test [1], in [4], in test [5], in [6], in test [7] and in test [8] was “inactive” in each case. The Potency entry in test [9] is “inactive”. Moreover, the max response in [3] was -1.07% (inactive).

Take `[Cu+]`: the Potency result in test [1], in [2], in [4], in test [5], in test [7] and in test [8] was “inactive” in each case. For the same compound, the Potency entry in [9] was “inactive”. The Potency in test [6] is 49 µM (active).

Consider `Nc1nc(N)nc(-c2cc(Cl)ccc2Cl)n1`, for which the Potency entry in test [1], in [4], in test [5], in test [6], in test [7] and in [8] was “inactive” throughout. In addition, the Potency entry in [9] was “inactive”. For the same compound, the max response in [3] is 3.58% (inactive).

Consider `CN(C)Cc1ccccc1O`, for which the Potency result in [1], in test [2], in test [4], in test [6], in test [7] and in test [8] was “inactive” each time. Further, the Potency result in test [9] and in test [10] was “inactive” in each case. Also, the max response in [3] was 3.13% (inactive).

As to `Cc1cc(=O)oc2cc(O)cc(O)c12`, the Potency result in test [1], in test [2], in test [5], in test [6], in test [7] and in [8] was “inactive” throughout. For the same compound, in [9], the Potency entry is “inactive”. Further, the max response in [3] was -8.17% (inactive).

For `O=C(O)c1cc(N=Nc2ccc([N+](=O)[O-])cc2)ccc1O`, the Potency entry in [1], in test [2], in test [4], in test [6], in test [7] and in [8] was “inactive” each time. In addition, the Potency entry in test [10] is “inactive”. Besides, the max response in test [3] was -17% (inactive).

Consider `COc1cccc2c1C(=O)c1c(O)c3c(c(O)c1C2=O)C[C@@](O)(C(C)=O)C[C@@H]3O[C@H]1C[C@H](N)[C@H](O)[C@H](C)O1`, for which the Potency in [1] was 6.2 µM (active) and 151 nM (active); in test [2], 49.3 µM (active); in test [3], 62 nM (active) and 3 nM (active); in [6] it was 22 µM (active); in [10], 43.9 µM (active) and inactive. The Potency result in test [5], in test [7], in test [8] and in test [9] was “inactive” in each case.

Regarding `O=C(O)CN(CCN(CC(=O)O)CC(=O)O)CC(=O)O`, the results for the activity change, negative = cytotoxicity in test [1] and in test [9] were 0.0628% [at 2.72 µM] (inactive) and 0.0989% [at 2.72 µM] (inactive), respectively. In addition, the viability change, negative = cytotoxic in test [2] was -13.2% [at 2.72 µM] (inactive). Besides, the max response in test [3] is 7.27% (inactive). The Potency in test [5] was 1.74 µM (active); in test [7], 1.74 µM (active); in [8] it was 1.96 µM (active). The activity change, negative = cytotoxic in test [6] was 4.09% [at 2.72 µM] (inactive).

Turning to `O=c1c(O)c(-c2ccc(O)cc2O)oc2cc(O)cc(O)c12`, the Potency entry in [1], in [2], in test [4], in test [6], in test [9] and in test [10] was “inactive” each time. Besides, the max response in test [3] is 7.77% (inactive).

Take `CC(C)=CCNc1ncnc2c1ncn2[C@@H]1O[C@H](CO)[C@@H](O)[C@H]1O`: the Potency result in test [1], in test [2], in test [4], in [6] and in test [9] was “inactive” in each case.

Consider `OC1CCC(C2CCCCC2)CC1` (centres undefined), for which the Potency entry in test [1], in test [2], in test [4], in test [6], in test [9] and in test [10] was “inactive” throughout. Also, the max response in test [3] was -6.69% (inactive). Further, in test [7], the Potency is 43.6 µM (active).

Consider `C#C[C@]1(OC(C)=O)CC[C@H]2[C@@H]3CCC4=C/C(=N/O)CC[C@@H]4[C@H]3CC[C@@]21CC`, for which the Potency in [1] is 23.9 µM (active). The Potency result in test [2], in [4], in [5], in test [6], in test [7] and in [8] was “inactive” each time. Also, the Potency result in test [9] and in test [10] was “inactive” each time.
